About 83,000 compounds went through this panel and 20% of them were active in at least one assay; those are over-represented in the sample as a whole.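 Percent growth is the endpoint: 0 to 100 indicates growth inhibition (40 means 60% inhibition), 0 means no net growth, and negative values indicate cell death.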 Activity calls are given as the source filed them.

This assay has as its system U251 CNS. The assay is described as follows: NCI-60 one-dose screen, 48 h (100 = growth as untreated, 0 = no growth, -100 = all killed). Conditions: 10 µM unless noted. How it is done: Growth inhibition of the U251 human tumor cell line is measured as a screen for anti-cancer activity. Cells are grown in 96 well plates and exposed to the test compound for 48 hours. Compounds are tested at a single concentration, which is 10^-5 M for most compounds. The reported endpoint is percent growth (GI% or GIPRCNT), where numbers from 0 - 100% represent growth inhibition, and numbers from -100% - 0 represent cell death. For example, a value of 40 represents 60% growth inhibition. A value of 0 means no net growth occurred over the course of the experiment. A value of -40 indicates 40% of cells at the beginning of the experiment died by the end of the experiment. A value of -100 means all cells are dead at the end of the experiment.
NCI-60 Human Tumor Cell Lines Screen was performed using the standard one-dose NCI protocol, which is described in more detail at https://dtp.cancer.gov/discovery_development/nci-60/default.htm.
Compounds with GIPRCNT values below 10 were considered active. Activity score was based on GIPRCNT using the following formula: […]
Score is 0 for GIPRCNT values of 100 or above, 50 for GIPRCNT values of 0, and 100 for GIPRCNT values of -100.
As for `Brc1ccc(C2CC(c3cccc(Nc4ccncc4)c3)=NN2c2ccccc2)cc1` (stereo not given), the growth is 32.1% (inactive).

Regarding `CC(C)NC(=O)N1C(=O)CCC1NNC(=O)c1ccc([N+](=O)[O-])cc1` (stereo not given), the growth is 109% (inactive).

Take `Nc1nnc(C(=O)c2cnc3n(c2=O)CCCCC3)s1`: the growth is 101% (inactive).

For the molecule `O=C(Nc1nc(-c2ccccc2Cl)cs1)c1cc(-c2ccccc2)nc2ccc(Cl)cc12`, the growth is 62.5% (inactive).

For the molecule `CC(=O)c1cccc(NS(=O)(=O)c2cccc(C(=O)Nc3ccc(Br)cc3)c2)c1`, the growth was 62.7% [25 µM] (inactive).

Consider `C=C(C)[C@@H]1CC[C@]2(C(=O)N3CCN(C)CC3)CC[C@]3(C)[C@H](CC[C@@H]4[C@@]5(C)CCC(=O)C(C)(C)[C@@H]5CC[C@]43C)[C@@H]12`, for which the growth was 69.7% (inactive).

With `COc1cc(NCCCN(CC(C)C)C2CCCC2)c2ncccc2c1`, the growth is 76.6% (inactive).

Regarding `COc1ccc(/C=C\c2nc3ccccc3s2)cc1OP(=O)(O)O`, the growth is 32.6% (inactive).

In the case of `Clc1ccc(C2CC(c3cccc(Nc4ccncc4)c3)=NN2c2ccccc2)cc1` (stereo not given), the growth was -11.4% (active).

Take `CCN1C(=O)N(CC)C2NC(SC)=NC21` (stereo not given): the growth is 101% (inactive).

Turning to `O=S(=O)(NCCCNc1nccc(-c2c(-c3cccc(O)c3)nc3occn23)n1)c1ccc(Br)cc1`, the growth is 104% (inactive).

For `Clc1cc(Cl)cc(N2N=C(c3cccc(Nc4ccncc4)c3)CC2c2ccc(Br)cc2)c1` (stereo not given), the growth is -29.8% (active).

On to `COc1ccc(Cn2nc(-c3ccccc3)c3c2CCc2cnoc2-3)cc1`, for which the growth is 78% (inactive).

In the case of `CCOc1cc(CNc2ccc(N3CCOCC3)c(C(=O)O)c2)ccc1OC`, the growth is 103% (inactive).

On to `CCCCCCCCCCCCCCCC(=O)OC[C@@]1(O)C[C@@]23CC[C@@H]4C(C)(C)[C@H](O)CC[C@@]4(C)[C@@H]2CC[C@H]1C3`, for which the growth is 107% (inactive).

Consider `COc1cc(C2CC(c3cccc(Nc4ccncc4)c3)=NN2c2cc(Cl)cc(Cl)c2)cc(OC)c1OC` (stereo not given), for which the growth was -51.1% (active).

Take `CN1CCN(c2ccc(NC3=C(Cl)C(=O)c4ncccc4C3=O)cc2C#N)CC1`: the growth was 56.1% (inactive).

For the molecule `COc1ccc(C(=O)c2cc3c(N)c(C(=O)Nc4cccc(OC)c4)sc3nc2C)cc1`, the growth is 15.1% (inactive).

`COc1ccccc1C(C[N+](=O)[O-])c1c(-c2ccccc2)[nH]c2cc(C)ccc12` (stereo not given): the growth was 83.9% (inactive).

With `C=CCn1c(SCC(=O)Nc2ccc(C(=O)/C=C/c3cc(OC)c(OC)c(OC)c3)cc2)nnc1-c1cc(-c2ccc(S(C)(=O)=O)cc2)nc2ccccc12`, the growth was 88.3% (inactive).

As for `Cc1cccc(Oc2ccc(Nc3ncnc4ccc(NC(=O)CN(C)C)cc34)cc2Cl)c1`, the growth is 28.1% (inactive).

Take `CCCCCCCCN1C(=O)/C(=c2\sc3n(c2=O)C2C(NN=3)N(CC)C(=O)N2CC)c2ccccc21` (stereo not given): the growth is 46.2% (inactive).

Take `O=C1NC(=O)C(=Cc2cn(Cc3ccccn3)c3ccccc23)C(=O)N1`: the growth is 97.2% (inactive).

With `c1ccc(CCSc2ncnc3nc[nH]c23)cc1`, the growth was 91.1% (inactive).

In the case of `O=C(N/N=C/c1ccc(F)cc1)c1ccccc1Nc1cccc(C(F)(F)F)c1`, the growth was 100% (inactive).

In the case of `CCc1c(Nc2ccc(C)cc2)[nH]c(N)nc1=S`, the growth was 97% (inactive).

In the case of `COc1ccc(C2=NN(C(C)=O)C(c3cn(Cc4ccc(Cl)cc4)c4ccccc34)C2)cc1` (stereo not given), the growth was 84.5% (inactive).

Turning to `CCCc1cc2c(cc1Br)OCO2`, the growth is 100% (inactive).

With `CC(=O)c1c(C)[nH]c(-c2nc3ccc(N4CCN(C)CC4)cc3[nH]2)c1-c1ccccc1`, the growth was 44.7% (inactive).

For the molecule `CN1CCN(c2cc(F)c(NC3=C(Cl)C(=O)c4ncccc4C3=O)c(F)c2)CC1`, the growth is -9.88% (active).

As to `O=C(NCCN1CCOCC1)OCc1nc2nc(Cl)nc(N3CCOCC3)c2[nH]1`, the growth is 19.7% (inactive).

On to `OC(c1ccccc1)c1ccccn1` (stereo not given), for which the growth was 96.1% (inactive).

As for `COc1ccc2nc(N=Nc3c(O)ccc4ccccc34)sc2c1`, the growth is 23.1% (inactive).

Turning to `FCc1nc2nc(Cl)c(Cl)nc2[nH]1`, the growth was 101% (inactive).

In the case of `NC(=S)N/N=C/c1ccc(OC(=O)COc2cc(Cl)c(Cl)cc2Cl)cn1`, the growth was 54% (inactive).

Consider `CC(O)/C=C/C=C/C(O)CC/C=C/C(=O)NCC(C)(C)O` (stereo not given), for which the growth is 98.3% (inactive).

Take `COc1ccc(C2CC(n3nnnc3-c3ccccc3)=NN2)cc1` (stereo not given): the growth was 83.9% (inactive).

Take `COc1cc(C2CC(c3cccc(Nc4ccncc4)c3)=NN2c2ccccc2)cc(OC)c1OC` (stereo not given): the growth was 19.7% (inactive).

Turning to `O=C(O)c1ccc[n+](CC(=O)N2CCN(c3cc4c(cc3F)c(=O)c(C(=O)O)cn4C3CC3)CC2)c1`, the growth was 74.7% (inactive).

For `O=c1nc2n(nc1/C=C/c1ccco1)CC(c1ccc(Cl)cc1)=NN2`, the growth is 115% (inactive).

Values taken from PubChem BioAssay (NCI).
